Experimental data from PubChem BioAssay.

Each compound was assayed against Voltage-gated potassium channel subunit beta-2 (Rattus norvegicus) (UniProt P62483) (assay: KvBeta enzyme negative modulators, primary screen, biochemical, NADPH fluorescence (AID 622;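 active = fluorescence slope higher than the sample average by over 3 SD, cut at about -0.22 in these data, passing the limit was not always enough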;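 note: slope of raw intensity against log time taken from 70 to 1610 s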)). Settings: recombinant KvBeta, 4-cyanobenzaldehyde reduction, at 10 µM, hits give high values.
Sequence of Voltage-gated potassium channel subunit beta-2 (Rattus norvegicus) (P62483 whole entry, looked up): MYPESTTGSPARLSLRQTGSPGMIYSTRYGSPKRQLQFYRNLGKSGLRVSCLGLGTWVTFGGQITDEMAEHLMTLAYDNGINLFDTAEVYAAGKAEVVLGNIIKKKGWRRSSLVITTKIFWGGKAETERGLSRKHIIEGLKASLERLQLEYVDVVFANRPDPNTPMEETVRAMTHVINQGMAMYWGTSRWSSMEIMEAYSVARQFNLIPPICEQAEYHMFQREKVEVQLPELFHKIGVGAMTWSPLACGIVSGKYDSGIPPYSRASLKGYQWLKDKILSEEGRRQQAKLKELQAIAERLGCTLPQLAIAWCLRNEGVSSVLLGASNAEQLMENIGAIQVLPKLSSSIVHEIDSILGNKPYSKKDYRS

Fluorescence slope, inactive:
COc1ccc(C)cc1NS(=O)(=O)c1ccc(NS(=O)(=O)c2ccc(NC(C)=O)cc2)cc1 -0.514
O=C(c1ccc(Cl)s1)N1CCN(c2nc3ccccc3s2)CC1 -0.392
CCCC(=O)Nc1cc(C)c(NC(=O)c2ccccn2)cn1 -0.606
c1ccc2c(c1)CC(N1CCCCC1)c1ccccc1N2 (stereo not drawn) -0.41
C=CCN(CC=C)C(=O)c1ccncc1 -0.501
Fc1cccc(NCc2cn3ccccc3n2)c1 -0.209
COc1ccc(S(=O)(=O)NCCC(=O)NC2CCCCCCC2)cc1 -0.4
O=C(C1CCCN(S(=O)(=O)c2cccs2)C1)N1CCc2ccccc2C1 (stereo not drawn) -0.586
CCCCc1noc2c1/C(=N\O)CC(c1ccccc1)C2 (stereo not drawn) -0.446
CCOC(=O)C1CN(S(=O)(=O)c2ccc(C)cc2)CCN1S(=O)(=O)c1ccc(C)cc1 (stereo not drawn) -0.591
CCS(=O)(=O)NCCc1cc2c(OC)ccc(OC)c2[nH]c1=O -0.488
COC(=O)C1=C(C)NC(C)=C(C(=O)OC)C1C1CC=CCC1 (stereo not drawn) -0.456
CCOCC(=O)Nc1c(C(=O)Nc2ccc(OC)cc2OC)oc2ccccc12 -0.19
Cc1nn(Cc2ccc(C(=O)NC3CCCCC3)o2)c(C)c1Br -0.395
O=C(C1CCN(S(=O)(=O)c2cccc3cccnc23)CC1)N1CCN(C2CCCCC2)CC1 -0.565
COc1cccc(C2CC(c3ccc(F)cc3)Nc3nc(N)nn32)c1 (stereo not drawn) -0.501
CCSc1nnc(NC(=O)c2csc(C)c2)s1 -0.592
Cc1ccc2cc(CCNC(=O)C(C)C)c(=O)[nH]c2c1C -0.57
COc1cccc(-c2nc(CS(=O)(=O)CC(=O)N3CCN(c4ccccn4)CC3)c(C)o2)c1 -0.506
COC(=O)CSc1ncccc1-c1nc2ccccc2[nH]1 -0.512
Cc1ccc2[nH]c(=O)c(-c3noc(-c4ccncc4)n3)cc2c1 -0.31
C/C(=N\O)C(=O)NCc1ccccn1 -0.431
CCCC(=O)Nc1ccccc1-c1nnn(CC(=O)Nc2ccc(OCC)cc2)n1 -0.444
CSc1nnc(-c2ccc(NC(=O)CCc3ccccc3)cc2)n1C -0.474
Cn1c(=O)c2c(nc(-n3ccnc3)n2C)n(C)c1=O -0.362
COC(=O)c1ccccc1NC(=O)CSc1nc2c(c(=O)n(C)c(=O)n2C)n1C -0.382
CN(C(=O)Cn1c(=O)n(CCCCC(=O)NC2CCCC2)c(=O)c2ccccc21)C1CCCCC1 -0.478
CCOC(=O)c1ccc(NC(=O)Cn2cc3c(n2)CCC(C)C3)cc1 (stereo not drawn) -0.485
O=C(Nc1cnn(C23CC4CC(CC(C4)C2)C3)c1)c1cnn2c(C(F)(F)F)cc(-c3ccco3)nc12 -0.498
N#C/C(=C(/O)COC(=O)CCC1CCCCC1)c1nc2ccccc2[nH]1 -0.595
O=C(c1ccccc1-c1nc(-c2ccccc2)no1)N1CCCC1 -0.534
CC(=O)SCCC(=O)Nc1ccccc1 -0.498
c1ccc(Cn2ncc3c2ncn2c(-c4ccncc4)nnc32)cc1 -0.517
CCOC(=O)c1sc2nc(SCC(=O)NCc3ccco3)n(Cc3ccccc3)c(=O)c2c1C -0.449
N#Cc1nc(-c2ccco2)oc1N1CCN(c2cccc(Cl)c2)CC1 -0.334
COc1ccc(C2(C(=O)N3CCCC3)CCOCC2)cc1OC -0.341
O=C(O)CN1C(=O)CNC1=O -0.519
Cc1c(Cl)cnc(NC(=O)COC(=O)C(NC(=O)c2ccco2)C(C)C)c1Cl (stereo not drawn) -0.584
CCOc1ccc(N(CC(=O)NCc2ccco2)S(=O)(=O)c2ccc(OC)c(OC)c2)cc1 -0.409

What follows are compounds tested against Voltage-gated potassium channel subunit beta-2 (Rattus norvegicus) (UniProt P62483) (assay: KvBeta positive modulators, primary screen, biochemical, NADPH fluorescence (AID 623;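 note: fluorescence intensity change per second fitted from 20 to 320 s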)). Settings: Recombinant KvBeta, NADPH fluorescence decrease slope, 10 min; at 10 µM; hits give low values.

NADPH fluorescence slope, inactive:
COc1ccc(C)cc1NS(=O)(=O)c1ccc(NS(=O)(=O)c2ccc(NC(C)=O)cc2)cc1 -6e-05
O=C(c1ccc(Cl)s1)N1CCN(c2nc3ccccc3s2)CC1 2e-05
CCCC(=O)Nc1cc(C)c(NC(=O)c2ccccn2)cn1 -5.2e-05
c1ccc2c(c1)CC(N1CCCCC1)c1ccccc1N2 (stereo not drawn) -0.000142
C=CCN(CC=C)C(=O)c1ccncc1 1.1e-05
Fc1cccc(NCc2cn3ccccc3n2)c1 -1.6e-05
COc1ccc(S(=O)(=O)NCCC(=O)NC2CCCCCCC2)cc1 -8.9e-05
O=C(C1CCCN(S(=O)(=O)c2cccs2)C1)N1CCc2ccccc2C1 (stereo not drawn) -5.1e-05
CCCCc1noc2c1/C(=N\O)CC(c1ccccc1)C2 (stereo not drawn) -5.9e-05
CCOC(=O)C1CN(S(=O)(=O)c2ccc(C)cc2)CCN1S(=O)(=O)c1ccc(C)cc1 (stereo not drawn) 3.6e-05
CCS(=O)(=O)NCCc1cc2c(OC)ccc(OC)c2[nH]c1=O -3.1e-05
COC(=O)C1=C(C)NC(C)=C(C(=O)OC)C1C1CC=CCC1 (stereo not drawn) 8.7e-05
CCOCC(=O)Nc1c(C(=O)Nc2ccc(OC)cc2OC)oc2ccccc12 -9.5e-06
Cc1nn(Cc2ccc(C(=O)NC3CCCCC3)o2)c(C)c1Br -3.4e-05
O=C(C1CCN(S(=O)(=O)c2cccc3cccnc23)CC1)N1CCN(C2CCCCC2)CC1 -1.6e-05
COc1cccc(C2CC(c3ccc(F)cc3)Nc3nc(N)nn32)c1 (stereo not drawn) 2.1e-05
CCSc1nnc(NC(=O)c2csc(C)c2)s1 -1.3e-05
Cc1ccc2cc(CCNC(=O)C(C)C)c(=O)[nH]c2c1C -2.3e-05
COc1cccc(-c2nc(CS(=O)(=O)CC(=O)N3CCN(c4ccccn4)CC3)c(C)o2)c1 -1.1e-05
COC(=O)CSc1ncccc1-c1nc2ccccc2[nH]1 3.1e-05
Cc1ccc2[nH]c(=O)c(-c3noc(-c4ccncc4)n3)cc2c1 -6e-05
C/C(=N\O)C(=O)NCc1ccccn1 1.8e-05
CCCC(=O)Nc1ccccc1-c1nnn(CC(=O)Nc2ccc(OCC)cc2)n1 -0.000123
CSc1nnc(-c2ccc(NC(=O)CCc3ccccc3)cc2)n1C -3e-05
Cn1c(=O)c2c(nc(-n3ccnc3)n2C)n(C)c1=O 8.4e-06
COC(=O)c1ccccc1NC(=O)CSc1nc2c(c(=O)n(C)c(=O)n2C)n1C 2e-05
CN(C(=O)Cn1c(=O)n(CCCCC(=O)NC2CCCC2)c(=O)c2ccccc21)C1CCCCC1 1.3e-07
CCOC(=O)c1ccc(NC(=O)Cn2cc3c(n2)CCC(C)C3)cc1 (stereo not drawn) 2.3e-05
O=C(Nc1cnn(C23CC4CC(CC(C4)C2)C3)c1)c1cnn2c(C(F)(F)F)cc(-c3ccco3)nc12 -2.2e-05
N#C/C(=C(/O)COC(=O)CCC1CCCCC1)c1nc2ccccc2[nH]1 -3.2e-05
O=C(c1ccccc1-c1nc(-c2ccccc2)no1)N1CCCC1 -2.8e-05
CC(=O)SCCC(=O)Nc1ccccc1 3.1e-06
c1ccc(Cn2ncc3c2ncn2c(-c4ccncc4)nnc32)cc1 -1.5e-05
CCOC(=O)c1sc2nc(SCC(=O)NCc3ccco3)n(Cc3ccccc3)c(=O)c2c1C -2.2e-05
N#Cc1nc(-c2ccco2)oc1N1CCN(c2cccc(Cl)c2)CC1 2.4e-05
COc1ccc(C2(C(=O)N3CCCC3)CCOCC2)cc1OC -1.4e-05
O=C(O)CN1C(=O)CNC1=O 9.8e-06
Cc1c(Cl)cnc(NC(=O)COC(=O)C(NC(=O)c2ccco2)C(C)C)c1Cl (stereo not drawn) -3.9e-05
CCOc1ccc(N(CC(=O)NCc2ccco2)S(=O)(=O)c2ccc(OC)c(OC)c2)cc1 4.2e-05
